# Measured values taken from PubChem BioAssay.
# “And” between values parts separate entries of the source, which are not always exact repeats. Equal entries are not always repeated. The source made the active and inactive calls.
# What was measured:
# [1] = binders of probe aFSTL3 on microarray, primary screen, stem cell growth factor project, biochemical, small-molecule microarray, fluorescence 635/667 (AID 1064); conditions: higher = more signal;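 also: measures binding of the biotinylated anti-FSTL3 antibody to printed compounds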
# [2] = binders from COS7 lysate, DM2A8 probe, primary screen, torsin A project, cell lysate, small-molecule microarray, fluorescence 635/667 (AID 1065); conditions: higher = more signal, COS7 lysate expressing mutant human TOR1A
# [3] = binders of probe aFGF2 on microarray, primary screen, stem cell growth factor project, biochemical, small-molecule microarray, fluorescence 635/667 (AID 1067); conditions: higher = more signal;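 also: measures binding of biotinylated aFGF2 protein to printed compounds on slides; z-score merges feature fluorescence and signal-to-noise across triplicate slides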
# [4] = binders of probe aFGF10 on microarray, primary screen, stem cell growth factor project, biochemical, small-molecule microarray, fluorescence 635/667 (AID 1071); conditions: higher = more signal;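 also: score merges 667 nm spot intensity and signal to noise from triplicate slides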
# [5] = molecular target: Neurogenic locus notch homolog protein 2 (Homo sapiens) (UniProt Q04721); assay: Notch2 binders on small-molecule microarrays, primary screen, biochemical, small-molecule microarray, 635 nm fluorescence, stem cell growth factors (AID 1073); conditions: Notch2 binding, higher = more signal
# [6] = molecular target: Pro-neuregulin-1, membrane-bound isoform (Homo sapiens) (UniProt Q02297); assay: NRG1 binders on small-molecule microarrays, primary screen, psychiatric disease protein project, biochemical, small-molecule microarray, fluorescence 635/667 (AID 1075); conditions: NRG1 binding, 635 nm fluorescence, higher = more signal;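 also: score combines 667 nm spot fluorescence with signal to noise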
# [7] = tested on: Neuregulin-1 EGF-like domain; assay: binders of neuregulin-1 EGF-like domain, primary screen, biochemical, small-molecule microarray, 635 nm fluorescence (AID 1081); conditions: small-molecule microarray binding, higher = more signal;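 also: binding of the protein to compounds printed on small-molecule microarray slides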
# [8] = FRG1 promoter luciferase signal modulators, primary screen, FRG1 inhibition for FSHD, cell-based, C2C12 myotubes, firefly/Renilla luciferase, luminescence (AID 1084); conditions: higher = more signal, called active from +8 up or from −8 down
# [9] = binders of probe aFST on microarray, primary screen, stem cell growth factor project, biochemical, small-molecule microarray, fluorescence 635/667 (AID 1086); conditions: higher = more signal;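 also: score merges 667 nm fluorescence with signal-to-noise of each printed compound spot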
# [10] = binders of probe aHhip on microarray, primary screen, stem cell growth factor project, biochemical, small-molecule microarray, fluorescence 635/667 (AID 1087); conditions: higher = more signal;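 also: score merges spot fluorescence at 667nm with spot signal to noise ratio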
# [11] = tested on: PRMT1 (protein arginine N-methyltransferase 1); assay: PRMT1 binders on small-molecule microarrays, primary screen, biochemical, small-molecule microarray, 635 nm fluorescence (AID 1088); conditions: small-molecule microarray binding, higher = more signal;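 also: binding of Prmt1 protein to compounds spotted on small-molecule microarray slides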
# [12] = yeast growth modulation, basal conditions, primary screen, YJM789 clinical isolate, OD600, 24 h (AID 1089);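 also: growth of clinical yeast isolate S. cerevisiae YJM 789 seeded 1000 cells per well; test concentration not given here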; conditions: S. cerevisiae YJM789 growth, higher = more signal, called active from +8 up or from −8 down
# [13] = fission yeast growth modulation, primary screen, strain 972, OD600, 24 h, no modulator (AID 1090);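 also: basal condition with compound alone and no growth modifier present; test concentration not given here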; conditions: S. pombe 972 growth, higher = more signal, called active from +8 up or from −8 down
# [14] = S. cerevisiae growth modulation with rapamycin, primary screen, strain BY4716, OD600, 96 h (AID 1091); conditions: higher = more signal, called active from +8 up or from −8 down; also: test concentration not given here
# [15] = molecular target: Torsin-1A-interacting protein 2 (Homo sapiens) (UniProt Q8NFQ8); assay: LULL1 binders on small-molecule microarray, primary screen, cell lysate, human LULL1 lysate, 635/667 nm fluorescence (AID 1092); conditions: hLULL1 lysate binding, 635 nm fluorescence, higher = more signal;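 also: probe is lysate of COS7 cells overexpressing human LULL1; score merges per-feature 667 nm fluorescence with signal-to-noise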
# [16] = E. coli growth modulation, two-sided OD650, primary screen, E. coli filamentation project, strain DRC41, 24 h (AID 1093); conditions: OD650, 24 h, higher = more signal, called active from +8 up or from −8 down;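 also: MC1000 strain lacking acrAB efflux and sulA so SOS filamentation is blocked; test concentration not given here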
# [17] = small-molecule microarray binders of probe aLefty2, primary screen, biochemical, biotinylated probe, 635/667 nm fluorescence (AID 1094); conditions: higher = more signal;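 also: score merges spot fluorescence near 667 nm with spot signal-to-noise ratio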
# [18] = tested on: Noggin (protein binding on small-molecule microarray); assay: Noggin binders on small-molecule microarray, primary screen, biochemical, 635/667 nm fluorescence (AID 1095); conditions: 635 nm fluorescence, higher = more signal;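 also: score merges 667 nm feature fluorescence with signal to noise over triplicate slides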
# [19] = molecular target: Neurogenic locus notch homolog protein 3 (Homo sapiens) (UniProt Q9UM47); assay: NOTCH3 binders on small-molecule microarray, primary screen, biochemical, 635/667 nm fluorescence (AID 1096); conditions: NOTCH3 binding, 635 nm fluorescence, higher = more signal
# [20] = small-molecule microarray binders of probe aEGFR, primary screen, biochemical, biotinylated probe, 635/667 nm fluorescence (AID 1097); conditions: higher = more signal;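 also: probe is a biotinylated anti-EGFR antibody binding compounds printed on slides; score combines fluorescence near 667 nm and signal to noise of each spot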
# Sequence of Neurogenic locus notch homolog protein 2 (Homo sapiens) (Q04721 whole entry, looked up, canonical isoform): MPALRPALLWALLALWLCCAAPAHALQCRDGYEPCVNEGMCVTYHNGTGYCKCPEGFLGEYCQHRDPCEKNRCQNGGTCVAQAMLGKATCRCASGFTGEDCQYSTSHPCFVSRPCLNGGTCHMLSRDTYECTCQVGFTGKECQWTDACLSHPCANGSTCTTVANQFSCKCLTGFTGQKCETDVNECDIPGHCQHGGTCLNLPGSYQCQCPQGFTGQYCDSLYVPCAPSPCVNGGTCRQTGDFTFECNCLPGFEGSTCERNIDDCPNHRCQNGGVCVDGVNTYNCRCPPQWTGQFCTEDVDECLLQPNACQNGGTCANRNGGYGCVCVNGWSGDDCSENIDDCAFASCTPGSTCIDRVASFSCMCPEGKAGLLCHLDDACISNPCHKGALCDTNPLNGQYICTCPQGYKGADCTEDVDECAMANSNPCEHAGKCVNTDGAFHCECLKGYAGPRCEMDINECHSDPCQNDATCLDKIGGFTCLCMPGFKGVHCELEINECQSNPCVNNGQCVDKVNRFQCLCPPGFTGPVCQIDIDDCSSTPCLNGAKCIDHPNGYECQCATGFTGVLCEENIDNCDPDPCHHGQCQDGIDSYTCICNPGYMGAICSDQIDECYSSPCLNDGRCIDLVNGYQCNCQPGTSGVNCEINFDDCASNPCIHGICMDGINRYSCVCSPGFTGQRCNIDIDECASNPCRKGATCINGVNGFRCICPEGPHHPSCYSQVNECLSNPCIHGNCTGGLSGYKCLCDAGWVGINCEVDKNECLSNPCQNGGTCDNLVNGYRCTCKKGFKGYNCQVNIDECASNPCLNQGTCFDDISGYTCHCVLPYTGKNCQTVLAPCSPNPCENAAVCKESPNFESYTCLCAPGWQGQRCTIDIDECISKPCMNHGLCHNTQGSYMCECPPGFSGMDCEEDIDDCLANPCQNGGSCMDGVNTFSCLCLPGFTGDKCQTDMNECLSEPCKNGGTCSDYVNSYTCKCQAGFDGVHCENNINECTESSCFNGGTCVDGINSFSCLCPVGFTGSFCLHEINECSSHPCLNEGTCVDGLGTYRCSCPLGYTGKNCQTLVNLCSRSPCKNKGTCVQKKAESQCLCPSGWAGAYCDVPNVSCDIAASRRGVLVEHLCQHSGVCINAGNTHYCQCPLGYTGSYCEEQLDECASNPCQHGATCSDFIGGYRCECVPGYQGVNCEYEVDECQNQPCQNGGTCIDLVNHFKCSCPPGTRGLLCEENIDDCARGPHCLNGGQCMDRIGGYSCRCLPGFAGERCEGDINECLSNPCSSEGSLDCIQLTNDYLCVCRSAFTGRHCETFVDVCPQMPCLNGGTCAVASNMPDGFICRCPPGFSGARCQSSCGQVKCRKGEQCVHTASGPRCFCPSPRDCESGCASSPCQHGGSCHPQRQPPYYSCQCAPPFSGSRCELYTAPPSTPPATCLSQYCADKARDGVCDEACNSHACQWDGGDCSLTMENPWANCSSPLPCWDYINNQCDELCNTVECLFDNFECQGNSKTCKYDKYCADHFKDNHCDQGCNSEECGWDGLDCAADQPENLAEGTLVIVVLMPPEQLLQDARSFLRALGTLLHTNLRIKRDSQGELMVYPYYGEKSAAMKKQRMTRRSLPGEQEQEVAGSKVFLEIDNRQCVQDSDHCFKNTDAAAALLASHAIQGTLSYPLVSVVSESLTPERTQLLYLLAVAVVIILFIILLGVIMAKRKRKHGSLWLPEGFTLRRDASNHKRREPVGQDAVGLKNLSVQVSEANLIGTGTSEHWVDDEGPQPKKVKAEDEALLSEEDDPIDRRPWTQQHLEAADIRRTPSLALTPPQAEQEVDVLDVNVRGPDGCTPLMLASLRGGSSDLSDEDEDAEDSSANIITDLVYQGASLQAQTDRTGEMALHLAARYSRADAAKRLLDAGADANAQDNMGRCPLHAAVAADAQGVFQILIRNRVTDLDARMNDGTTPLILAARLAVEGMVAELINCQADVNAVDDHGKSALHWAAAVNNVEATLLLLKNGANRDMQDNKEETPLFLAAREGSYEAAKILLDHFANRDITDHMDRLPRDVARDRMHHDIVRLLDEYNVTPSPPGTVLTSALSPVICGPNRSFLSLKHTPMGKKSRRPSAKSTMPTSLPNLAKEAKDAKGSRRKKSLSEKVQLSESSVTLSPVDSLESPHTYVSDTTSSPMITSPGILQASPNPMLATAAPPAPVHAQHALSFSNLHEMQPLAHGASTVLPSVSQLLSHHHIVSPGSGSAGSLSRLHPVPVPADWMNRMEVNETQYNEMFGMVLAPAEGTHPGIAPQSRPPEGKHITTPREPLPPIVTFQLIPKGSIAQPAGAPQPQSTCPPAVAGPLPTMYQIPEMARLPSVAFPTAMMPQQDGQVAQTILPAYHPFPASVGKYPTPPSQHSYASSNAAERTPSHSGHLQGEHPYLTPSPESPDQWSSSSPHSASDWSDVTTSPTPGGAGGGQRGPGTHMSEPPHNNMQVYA
# Sequence of Torsin-1A-interacting protein 2 (Homo sapiens) (Q8NFQ8 whole entry, looked up): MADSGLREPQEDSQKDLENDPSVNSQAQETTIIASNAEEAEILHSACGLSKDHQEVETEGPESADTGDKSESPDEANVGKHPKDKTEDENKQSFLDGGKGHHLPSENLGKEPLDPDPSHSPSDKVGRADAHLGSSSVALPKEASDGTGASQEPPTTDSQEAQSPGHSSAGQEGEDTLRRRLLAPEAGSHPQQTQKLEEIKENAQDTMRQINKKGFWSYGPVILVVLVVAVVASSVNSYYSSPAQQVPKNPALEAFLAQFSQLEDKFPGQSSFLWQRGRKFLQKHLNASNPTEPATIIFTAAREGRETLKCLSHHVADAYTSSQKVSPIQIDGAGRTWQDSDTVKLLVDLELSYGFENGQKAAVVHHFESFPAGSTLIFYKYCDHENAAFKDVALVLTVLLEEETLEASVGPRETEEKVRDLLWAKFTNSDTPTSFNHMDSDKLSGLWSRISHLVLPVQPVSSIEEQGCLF
# Sequence of Pro-neuregulin-1, membrane-bound isoform (Homo sapiens) (Q02297 whole entry, looked up, the tested form may be a part, canonical isoform): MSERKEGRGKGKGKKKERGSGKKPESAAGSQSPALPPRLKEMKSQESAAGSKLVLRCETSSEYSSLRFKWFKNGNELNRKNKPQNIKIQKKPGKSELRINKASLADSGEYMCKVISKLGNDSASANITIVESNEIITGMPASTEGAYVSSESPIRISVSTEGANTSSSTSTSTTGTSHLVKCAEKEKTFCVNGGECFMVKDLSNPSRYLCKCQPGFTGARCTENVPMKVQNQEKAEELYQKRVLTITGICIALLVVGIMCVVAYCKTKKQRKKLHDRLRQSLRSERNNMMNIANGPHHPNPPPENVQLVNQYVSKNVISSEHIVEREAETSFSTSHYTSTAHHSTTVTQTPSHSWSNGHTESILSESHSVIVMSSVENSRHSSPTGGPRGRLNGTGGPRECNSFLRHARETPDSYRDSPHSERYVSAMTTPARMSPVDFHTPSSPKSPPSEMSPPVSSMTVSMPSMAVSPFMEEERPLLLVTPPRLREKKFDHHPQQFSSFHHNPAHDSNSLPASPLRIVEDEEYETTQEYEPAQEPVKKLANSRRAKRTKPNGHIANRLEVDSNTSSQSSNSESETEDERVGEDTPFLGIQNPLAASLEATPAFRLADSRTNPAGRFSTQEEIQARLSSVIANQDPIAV
SMILES,composite z-score [1],composite z-score [2],composite z-score [3],composite z-score [4],composite z-score [5],composite z-score [6],composite z-score [7],z-score [8],composite z-score [9],composite z-score [10],composite z-score [11],z-score [12],z-score [13],z-score [14],composite z-score [15],z-score [16],composite z-score [17],composite z-score [18],composite z-score [19],composite z-score [20]
CC(C)CON=C1C[C@@H](O)[C@@H](O)[C@@H]2[C@@H]3C(=O)N(c4cccc(Oc5ccccc5)c4)C(=O)[C@@H]3CC[C@H]12,-0.273,0.459,-0.179,0.253,0.547,0.685,0.781,-0.423 (inactive),0.769,-0.0645,0.973,0.097 (inactive),0.561 (inactive),-0.54 (inactive),0.897,1.04 (inactive),-0.136,0.318,0.951,-0.0549
CC(CO)N1C(=O)[C@@H]2C3C(=O)OCCC=C[C@H]3OC23C=CCN(Cc2ccccc2)C(=O)[C@@H]13 (stereo not given in full),0.144 and 0.708,1.03 and -0.0188,-0.162 and -0.111,-0.691 and 0.0659,-1.24 and -0.565,-0.852 and 1.22,1.08 and 0.738,0.587 (inactive) and 0.0791 (inactive),-0.41 and -0.455,-0.236 and -0.34,-0.477 and -0.385,0.814 (inactive) and -0.448 (inactive),-0.326 (inactive) and -1.08 (inactive),1.53 (inactive) and -0.42 (inactive),1.16 and 0.0845,1.3 (inactive) and 1.67 (inactive),-0.0216 and -0.0449,-1.05 and -0.529,-0.36 and -0.377,-0.196 and -0.221
C=C[C@H](OC)[C@@H](O)c1ccc(O)c(F)c1,1.25 and 1.29,-0.903 and -2.05,-0.116 and -0.247,-0.458 and -0.0501,-2.17 and -1.38,-0.527 and -1.01,-0.0988 and 0.736,0.537 (inactive) and -0.0808 (inactive),-1.08 and -1.54,-0.213 and -0.314,-1.12 and -0.749,-0.603 (inactive) and 0.106 (inactive),-0.0898 (inactive) and -0.311 (inactive),-1.17 (inactive) and -0.327 (inactive),-0.93 and -0.808,-0.853 (inactive) and 0.238 (inactive),-0.0992 and -0.215,-2.38 and -1.6,-1.42 and -1.23,-0.435 and -0.387
CO[C@H]1COC(=O)CC=C[C@@H](C)COC(=O)[C@@H](OCc2ccccc2)C=C[C@@H]1C,-0.773,1.86,-0.213,-0.68,-1.02,-0.212,1.14,-0.971 (inactive),-0.28,-0.0994,1.47,-0.744 (inactive),-1.31 (inactive),-0.855 (inactive),-0.404,0.973 (inactive),-0.353,2.02,-0.294,-0.135
CC(CO)N1C(=O)[C@@H]2C3C(=O)OCCC=C[C@H]3OC23C=CCN(CCN2CCOCC2)C(=O)[C@@H]13 (stereo not given in full),-0.316 and 0.246,-1.28 and 0.759,-0.166 and -0.085,-0.376 and -0.591,-0.0931 and 0.0406,-0.256 and 1.91,0.678 and 0.666,0.12 (inactive) and 0.497 (inactive),0.106 and 0.0417,-0.399 and -0.119,-0.353 and 1.34,0.517 (inactive) and -1.32 (inactive),-0.0581 (inactive) and -1.22 (inactive),0.565 (inactive) and -0.233 (inactive),-0.634 and 3.22,-0.381 (inactive) and -0.16 (inactive),-0.186 and 0.166,-0.0409 and 0.0947,0.331 and 0.465,-0.207 and -0.0046
COc1ccc(-c2ccc3c(n2)CCCN3CC(O)CN2CCCc3nc(-c4ccc(Br)cc4)ccc32)cc1 (stereo not given),0.0623 and 0.0721,0.744 and 0.464,0.12,0.505 and 0.348,0.684 and 0.709,1.05 and 0.841,0.973 and 0.101,3.12 (inactive) and 3.15 (inactive),0.584 and 0.306,0.281 and 0.167,1.47 and -0.0348,0.0467 (inactive) and -0.621 (inactive),-0.665 (inactive) and 0.124 (inactive),-2.52 (inactive) and -1.64 (inactive),1.24 and 0.778,0.0393 (inactive) and 0.816 (inactive),0.351 and 0.141,0.348 and 0.245,0.877 and 0.491,0.181 and 0.106
CON(C)C(=O)c1nnc2c3ccccc3n(S(=O)(=O)c3ccc(C)cc3)c2n1,-0.492 and -0.386,0.216 and 0.226,-0.208 and 0.0937,0.455 and 0.814,0.81 and 0.675,1.08 and 0.789,0.804 and 1.19,161 (active) and 193 (active),-0.458 and 0.184,0.12 and 0.28,-0.0043 and 1.58,-0.461 (inactive) and 0.111 (inactive),-0.823 (inactive) and -1.05 (inactive),0.171 (inactive) and -0.671 (inactive),1.2 and 1.93,0.155 (inactive) and 0.517 (inactive),-0.0944 and -0.229,0.423 and 0.772,0.233 and 1.04,-0.0238 and -0.171
C=CCN(C(=O)C(c1cccs1)N(C(=O)/C=C\C(=O)O)C(C)(C)CO)C(C)(C)C (stereo not given),-0.0667 and 0.0338,-0.543 and -0.24,0.0929 and -0.126,-0.433 and -0.781,-1.07 and -0.925,1.32 and 1.05,1.27 and 1.24,-1.03 (inactive) and -1.13 (inactive),-0.114 and -0.867,-0.0994 and -0.385,-0.381 and 0.182,-1.81 (inactive) and -2 (inactive),-1.45 (inactive) and -1.15 (inactive),-0.429 (inactive) and -0.373 (inactive),2.89 and 0.484,2.02 (inactive) and 1.22 (inactive),-0.141 and -0.147,-1.52 and -1.23,-0.97 and -0.967,-0.128 and -0.292
